# Hit rate of the full screen: of about 39,000 compounds, about 1,500 (3.8%) were called active. This is one part of a sample in which actives are shown more often than they occur.
# Tested on: HSkMC (human skeletal muscle cells)
# Test: cytotoxicity call (relative viability < 0.9)
# Conditions: 10 µM
row,Structure (SMILES),cytotoxicity call
1,C[C@H](NC(=O)C[C@H]1CC[C@H](NC(=O)CN2CCOCC2)[C@@H](CO)O1)c1ccccc1,inactive
2,COc1ccc(NC(=O)N(C)C[C@H]2OCCCC[C@H](C)Oc3ccc(NS(=O)(=O)c4cccs4)cc3C(=O)N([C@@H](C)CO)C[C@H]2C)cc1,inactive
3,O=C(O)CCNC(=O)c1ccccc1 [listing 1 of 2 here],inactive
4,Cc1ccc(S(=O)(=O)N(C)C[C@H]2OCCCC[C@@H](C)Oc3ccc(NS(C)(=O)=O)cc3C(=O)N([C@H](C)CO)C[C@@H]2C)cc1,inactive
5,COc1ccc(NC(=O)Nc2ccc3c(c2)CC(=O)N([C@@H](C)CO)C[C@H](C)[C@@H](CN(C)Cc2ccc(Oc4ccccc4)cc2)O3)cc1,inactive
6,Cc1ccc(S(=O)(=O)Nc2ccc3c(c2)CC(=O)N([C@@H](C)CO)C[C@H](C)[C@H](CN(C)Cc2ccc(-c4ccccc4)cc2)O3)cc1,active
7,COCCCNC(=O)[C@@]1(Cc2ccccc2I)c2ccccc2C(=O)N(C2CCCCC2)[C@H]1c1ccc(CO)cc1,inactive
8,COc1ccc(O)c(N)c1,inactive
9,Cc1ccc(S(=O)(=O)Nc2ccc3c(c2)C(=O)N([C@H](C)CO)C[C@H](C)[C@@H](CN(C)S(=O)(=O)c2ccc(F)cc2)OCCCC[C@H](C)O3)cc1,active
10,CC(C)NC(=O)N(C)C[C@@H]1OCCCC[C@H](C)Oc2ccc(NC(=O)Nc3ccc(C(F)(F)F)cc3)cc2C(=O)N([C@@H](C)CO)C[C@@H]1C,active
11,C[C@@H]1CN([C@@H](C)CO)C(=O)c2cc(NC(=O)Nc3ccc4c(c3)OCO4)ccc2O[C@H]1CN(C)Cc1ccc(Oc2ccccc2)cc1,inactive
12,C[C@@H]1CN([C@H](C)CO)C(=O)c2c(c3ccccc3n2C)-c2ccccc2CO[C@H]1CN(C)C(=O)c1cc(Cl)cc(Cl)c1,active
13,C[C@H](CO)N1C[C@H](C)[C@H](CN(C)C(=O)Nc2cccc3ccccc23)Oc2ccc(NC(=O)Cc3cn(C)c4ccccc34)cc2C1=O,inactive
14,COc1ccc(S(=O)(=O)Nc2ccc3c(c2)C(=O)N([C@H](C)CO)C[C@H](C)[C@H](CN(C)C(=O)NC2CCCCC2)OCCCC[C@H](C)O3)cc1,inactive
15,C[C@@H]1CN([C@H](C)CO)C(=O)c2cc(NC(=O)CCCN(C)C)ccc2O[C@H]1CN(C)Cc1ccncc1,inactive
16,COc1ccccc1C(=O)Nc1ccc2c(c1)C(=O)N(C)[C@@H]1CC[C@H](CC(=O)NCc3ccc(Cl)c(Cl)c3)O[C@H]1CO2,inactive
17,C[C@H](CO)N1C[C@H](C)[C@@H](CN(C)C(=O)Nc2ccc3c(c2)OCO3)Oc2ccc(NC(=O)c3ccncc3)cc2CC1=O,inactive
18,OC[C@H]1CC[C@@H]2O[C@H](CCc3ccc(C#CCc4ccccc4)cc3)[C@H](n3cc(-c4ccccc4)nn3)C[C@@H]2O1,active
19,C[C@H]1CCCCO[C@@H](CN(C)Cc2ccc(C(=O)O)cc2)[C@@H](C)CN([C@@H](C)CO)C(=O)c2cc(NC(=O)c3ccccc3)ccc2O1,inactive
20,Cc1ccccc1-c1ccc2c(c1)O[C@H](CN(C)C(=O)Nc1ccc(C(F)(F)F)cc1)[C@H](C)CN([C@@H](C)CO)S2(=O)=O,inactive

row,Structure (SMILES),cytotoxicity call
1,C[C@H]1CN([C@@H](C)CO)C(=O)c2c(c3ccccc3n2C)-c2ccccc2CO[C@@H]1CN(C)C(=O)NC1CCCCC1,inactive
2,O=C(O)CCNC(=O)c1ccccc1 [listing 2 of 2 here],inactive
3,C[C@H]1CCCCO[C@H](CN(C)C(=O)Cc2ccccc2)[C@@H](C)CN([C@@H](C)CO)C(=O)c2cc(NS(=O)(=O)c3ccc(Cl)cc3)ccc2O1,active
4,C[C@@H]1CN([C@@H](C)CO)C(=O)c2cc(NC(=O)NC3CCCCC3)ccc2O[C@@H](C)CCCCO[C@H]1CN(C)C(=O)Cc1ccccc1,inactive
5,C[C@@H]1CN([C@H](C)CO)C(=O)c2cc(NC(=O)Nc3ccc(C(F)(F)F)cc3)ccc2O[C@@H](C)CCCCO[C@@H]1CN(C)Cc1ccc(C(F)(F)F)cc1,active
6,C[C@H](CO)N1C[C@H](C)[C@@H](CN(C)S(C)(=O)=O)Oc2ccc(NC(=O)Nc3ccccc3)cc2CC1=O,inactive
7,C[C@@H]1CCCCO[C@H](CN(C)Cc2ccc(Cl)c(Cl)c2)[C@@H](C)CN([C@H](C)CO)C(=O)c2cc(NC(=O)NC3CCCCC3)ccc2O1,inactive
8,COc1ccc(CN(C)C[C@H]2Oc3ccc(NS(C)(=O)=O)cc3C(=O)N([C@@H](C)CO)C[C@@H]2C)cc1,inactive
9,C[C@H](CO)N1C[C@H](C)[C@@H](CN(C)C(=O)Nc2ccc(C(F)(F)F)cc2)OCc2cn(nn2)CCCC1=O,inactive
10,COc1cc2c(cc1OC)-c1c(oc3c4c(ccc3c1=O)OC(C)(C)C=C4)CO2,inactive
11,C[C@H](CO)N1C[C@H](C)[C@@H](CN(C)CC2CCCCC2)OCCCC[C@H](C)Oc2ccc(NC(=O)Nc3ccc(C(F)(F)F)cc3)cc2C1=O,active
12,COc1ccc(-c2nc(N3CCOCC3)c3sc(CN(C)c4ncc(C(=O)NO)cn4)cc3n2)cn1,active
13,C[C@@H]1CCCCO[C@H](CN(C)C(=O)Nc2ccc(C(F)(F)F)cc2)[C@H](C)CN([C@H](C)CO)C(=O)c2cc(NS(=O)(=O)c3ccccc3)ccc2O1,inactive
14,C[C@H](CO)N1C[C@H](C)[C@H](CN(C)S(=O)(=O)c2cn(C)cn2)Oc2c(NC(=O)c3cnccn3)cccc2C1=O,inactive
15,C[C@@H]1CN([C@H](C)CO)C(=O)Cc2cc(NS(=O)(=O)c3ccc(Cl)cc3)ccc2O[C@H]1CN(C)Cc1ccc(Cl)c(Cl)c1,active
16,CC(/C=C/C(=O)NO)=C\c1ccccc1OCc1cn(-c2cccc(N(S(=O)(=O)c3ccc(C)cc3)S(=O)(=O)c3ccc(C)cc3)c2)nn1,active
17,Cc1ccccc1S(=O)(=O)N1C[C@H](O)COC[C@@H]2O[C@@H](CC(=O)N3CCN(C)CC3)CC[C@H]21,inactive
18,CCCCC(=O)c1ccc(O)cc1,inactive
19,Cc1ccc(S(=O)(=O)N(C)C[C@@H]2Oc3cc(C#Cc4ccncc4)ccc3S(=O)(=O)N([C@@H](C)CO)C[C@@H]2C)cc1,inactive

# Source: the antibiotic and cytotoxicity screens of Wong et al. (2023)
